Results on 19 molecules are retold here after ChEMBL document CHEMBL1961873, “Compounds: GSK PKIS; Assays: Nanosyn kinase panel” (2012).

As usually defined, the inhibition is the drop in the measured response relative to a control, in per cent.

In experiment [1] the target is T1, Muscle, skeletal receptor tyrosine-protein kinase (Homo sapiens) (UniProt O15146).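 Note: reported value is the mean percent inhibition of MuSK kinase.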
T1 sequence (whole entry): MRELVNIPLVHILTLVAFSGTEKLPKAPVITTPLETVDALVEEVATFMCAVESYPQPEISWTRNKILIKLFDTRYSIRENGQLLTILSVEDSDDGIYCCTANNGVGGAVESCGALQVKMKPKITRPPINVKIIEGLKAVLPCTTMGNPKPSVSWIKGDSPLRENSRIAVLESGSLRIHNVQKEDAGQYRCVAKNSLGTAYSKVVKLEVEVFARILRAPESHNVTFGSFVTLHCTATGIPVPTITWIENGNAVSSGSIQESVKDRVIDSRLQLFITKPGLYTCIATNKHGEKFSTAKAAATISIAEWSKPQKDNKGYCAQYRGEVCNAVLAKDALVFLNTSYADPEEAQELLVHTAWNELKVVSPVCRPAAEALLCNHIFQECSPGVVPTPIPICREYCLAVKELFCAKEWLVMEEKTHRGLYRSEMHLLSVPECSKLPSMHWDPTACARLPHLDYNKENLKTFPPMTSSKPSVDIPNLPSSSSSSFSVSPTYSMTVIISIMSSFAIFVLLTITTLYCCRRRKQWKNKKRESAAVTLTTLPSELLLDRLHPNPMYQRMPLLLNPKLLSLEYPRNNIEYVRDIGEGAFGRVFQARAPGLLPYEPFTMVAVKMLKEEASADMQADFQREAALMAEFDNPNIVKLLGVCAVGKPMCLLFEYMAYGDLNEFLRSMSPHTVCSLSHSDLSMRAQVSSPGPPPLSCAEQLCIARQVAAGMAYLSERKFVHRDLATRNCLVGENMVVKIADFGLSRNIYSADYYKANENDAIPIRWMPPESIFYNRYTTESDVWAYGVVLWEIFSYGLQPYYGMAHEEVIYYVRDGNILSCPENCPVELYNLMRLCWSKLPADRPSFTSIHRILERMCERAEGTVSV
Conditions: at 1 µM.

Experiment [2] concerns the target Platelet-derived growth factor receptor alpha (Homo sapiens) (UniProt P16234). As to conditions: at 0.1 µM.
The target is the same in experiment [3]. Conditions: at 1 µM.
Experiment [4] relates to Platelet-derived growth factor receptor alpha (Homo sapiens), P16234 [D842V]. As to conditions: at 0.1 µM.
For experiment [5] the test system is unchanged. As to conditions: at 1 µM.
In experiment [6] the test system is Platelet-derived growth factor receptor alpha (Homo sapiens), P16234 [T674I]. As to conditions: at 0.1 µM.
Experiment [7] shares this test system. Conditions: at 1 µM.
In experiment [8] the test system is Platelet-derived growth factor receptor alpha (Homo sapiens), P16234 [V561D]. As to conditions: at 0.1 µM.
Experiment [9] shares this test system. Conditions: at 1 µM.
Experiment [10] deals with Platelet-derived growth factor receptor beta (Homo sapiens) (UniProt P09619). As to conditions: at 0.1 µM.
Sequence of Platelet-derived growth factor receptor beta (Homo sapiens) (P09619 whole entry): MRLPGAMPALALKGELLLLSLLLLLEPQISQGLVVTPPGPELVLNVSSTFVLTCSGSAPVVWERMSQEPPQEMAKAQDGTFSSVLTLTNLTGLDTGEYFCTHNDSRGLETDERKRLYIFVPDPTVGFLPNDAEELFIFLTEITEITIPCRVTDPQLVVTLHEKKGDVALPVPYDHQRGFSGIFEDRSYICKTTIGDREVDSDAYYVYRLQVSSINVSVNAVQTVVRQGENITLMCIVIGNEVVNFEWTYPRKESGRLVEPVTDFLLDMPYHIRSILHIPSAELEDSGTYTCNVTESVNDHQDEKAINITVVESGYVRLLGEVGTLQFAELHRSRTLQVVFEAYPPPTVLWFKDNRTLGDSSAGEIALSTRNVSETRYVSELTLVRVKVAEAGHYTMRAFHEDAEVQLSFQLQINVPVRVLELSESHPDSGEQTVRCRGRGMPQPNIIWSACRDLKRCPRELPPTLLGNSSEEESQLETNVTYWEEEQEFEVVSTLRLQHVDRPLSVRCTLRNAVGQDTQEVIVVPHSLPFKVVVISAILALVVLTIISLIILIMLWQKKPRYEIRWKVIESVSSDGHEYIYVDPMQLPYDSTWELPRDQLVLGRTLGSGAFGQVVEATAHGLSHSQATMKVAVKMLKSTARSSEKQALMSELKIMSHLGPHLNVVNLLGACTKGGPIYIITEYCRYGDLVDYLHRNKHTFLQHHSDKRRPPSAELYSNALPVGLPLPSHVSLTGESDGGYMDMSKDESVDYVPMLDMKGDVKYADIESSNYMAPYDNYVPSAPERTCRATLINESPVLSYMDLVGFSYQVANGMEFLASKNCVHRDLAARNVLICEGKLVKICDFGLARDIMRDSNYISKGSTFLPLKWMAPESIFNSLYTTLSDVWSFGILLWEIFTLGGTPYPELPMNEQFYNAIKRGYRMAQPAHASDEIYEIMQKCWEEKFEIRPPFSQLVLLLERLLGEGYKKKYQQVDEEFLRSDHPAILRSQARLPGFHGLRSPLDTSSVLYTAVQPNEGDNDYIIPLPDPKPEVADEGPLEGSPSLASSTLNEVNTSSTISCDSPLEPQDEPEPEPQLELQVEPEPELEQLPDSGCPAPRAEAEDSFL

Sequence of Platelet-derived growth factor receptor alpha (Homo sapiens) (P16234 whole entry): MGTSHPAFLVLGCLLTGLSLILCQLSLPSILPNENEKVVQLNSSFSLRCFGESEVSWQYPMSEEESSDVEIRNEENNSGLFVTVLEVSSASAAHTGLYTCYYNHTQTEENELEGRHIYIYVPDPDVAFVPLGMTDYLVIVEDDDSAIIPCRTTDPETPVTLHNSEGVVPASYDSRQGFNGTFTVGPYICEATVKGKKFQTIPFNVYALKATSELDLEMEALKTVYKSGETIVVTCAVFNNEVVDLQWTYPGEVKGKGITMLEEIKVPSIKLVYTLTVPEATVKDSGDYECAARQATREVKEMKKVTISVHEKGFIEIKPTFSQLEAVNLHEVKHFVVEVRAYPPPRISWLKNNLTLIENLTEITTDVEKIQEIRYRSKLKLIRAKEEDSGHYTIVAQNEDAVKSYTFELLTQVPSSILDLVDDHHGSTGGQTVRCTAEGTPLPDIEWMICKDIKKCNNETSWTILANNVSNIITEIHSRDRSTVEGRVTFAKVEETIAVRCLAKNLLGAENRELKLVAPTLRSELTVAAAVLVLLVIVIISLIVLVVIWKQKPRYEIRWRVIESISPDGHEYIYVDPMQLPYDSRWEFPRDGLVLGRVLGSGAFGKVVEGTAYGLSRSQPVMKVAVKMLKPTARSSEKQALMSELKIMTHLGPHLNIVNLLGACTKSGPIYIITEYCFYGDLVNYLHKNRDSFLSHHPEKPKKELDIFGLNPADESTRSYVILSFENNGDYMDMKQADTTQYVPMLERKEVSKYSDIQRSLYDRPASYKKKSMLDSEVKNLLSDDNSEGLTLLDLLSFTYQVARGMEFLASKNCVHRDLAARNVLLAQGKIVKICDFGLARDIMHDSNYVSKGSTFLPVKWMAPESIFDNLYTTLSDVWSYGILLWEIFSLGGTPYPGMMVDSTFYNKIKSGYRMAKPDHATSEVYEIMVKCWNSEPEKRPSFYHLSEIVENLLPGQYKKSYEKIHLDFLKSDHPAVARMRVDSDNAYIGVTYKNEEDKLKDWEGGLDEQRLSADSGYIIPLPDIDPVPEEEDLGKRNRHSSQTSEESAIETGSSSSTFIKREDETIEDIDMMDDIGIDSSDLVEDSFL
Sequence of Platelet-derived growth factor receptor alpha (Homo sapiens), P16234 [T674I] (P16234 whole entry T674I): as the sequence (P16234 whole entry) above, with T674I counted along it
Sequence of Platelet-derived growth factor receptor alpha (Homo sapiens), P16234 [V561D] (P16234 whole entry V561D): as the sequence (P16234 whole entry) above, with V561D counted along it
Sequence of Platelet-derived growth factor receptor alpha (Homo sapiens), P16234 [D842V] (P16234 whole entry D842V): as the sequence (P16234 whole entry) above, with D842V counted along it

As to `COc1cc(Nc2ncc3c(C)nc(-c4cccc(Oc5ccccc5)c4)n3n2)cc(OC)c1OC`, the inhibition in [1] was 4.06%; in [2], 3.72%; in experiment [3], 10.5%; in [4] it was 2.21%; in experiment [5], 5.9%; in experiment [6], 1.26%. Also, the inhibition in experiment [7] is 1.96%; in experiment [8], 1.43%; in experiment [9] it was 9.34%; in experiment [10] it was 0.58%.
Take `O=C(Nc1n[nH]c2cc(-c3cc(F)ccc3F)ccc12)C1CC1`: the inhibition is 10.1% in experiment [1]; 7.53% in [2]; 18.3% in [3]; 2.07% in experiment [4]; 7.89% in [5]; 5.2% in [6]. In addition, the inhibition in experiment [7] stood at 9.61%; in experiment [8], 3.2%; in [9], 13.2%; in [10], 3.6%.
`CN(c1ccc(NC(=O)Nc2c(Cl)cccc2Cl)cc1)c1ccnc(Nc2cccc(CS(C)(=O)=O)c2)n1`: the inhibition in [1] came to 89.9%; in [2], 69.3%; in [3], 86.6%; in experiment [4] it was 6.78%; in experiment [5], 28.6%; in [6], 72.1%. For the same molecule, the inhibition amounted to 97.5% in experiment [7], 78.7% in experiment [8], 91.2% in [9] and 52.4% in [10].
Consider `c1ccc(-c2n[nH]cc2-c2ccnc(-c3ccc(OCCN4CCOCC4)cc3)c2)nc1`, for which the inhibition in experiment [1] came to 9.04%; in experiment [2], 20.1%; in experiment [3], 58.7%; in [4] it was 18.6%; in experiment [5], 71%; in experiment [6], 5.25%. For the same molecule, the inhibition is -0.97% in experiment [7], 11.7% in [8], 55.5% in experiment [9] and 16.2% in experiment [10].
As to `O=C1Nc2ccc(I)cc2C1=Cc1cc(Br)c(O)c(Br)c1`, the inhibition in experiment [1] was determined as 6.35%; in [2], 2.96%; in experiment [3], 9.37%; in [4], 2.93%; in [5], 3.36%; in experiment [6], 2.82%. Further, the inhibition in experiment [7] was determined as 5.91%; in experiment [8] it was 3.34%; in experiment [9], 7.24%; in experiment [10], 0.08%.
For `COc1ccc(C2=C(N3CCc4ccccc43)C(=O)NC2=O)cc1`, the inhibition in [1] is 6.74%; in experiment [2] it was 4.56%; in experiment [3], 16.3%; in experiment [4], 5.15%; in [5] it was 8.45%; in experiment [6], 7.16%. Also, the inhibition stood at 10.6% in experiment [7], 5.61% in experiment [8], 6.87% in experiment [9] and 5.31% in [10].
Regarding `CS(=O)(=O)CCNCc1cc(-c2cc3c(Nc4ccc(OCc5cccc(F)c5)c(Cl)c4)ncnc3s2)cs1`, the inhibition turned out to be 8.6% in experiment [1]; 9.29% in [2]; 13.6% in experiment [3]; 2.14% in [4]; 4.9% in experiment [5]; 8.52% in experiment [6]. The inhibition came to 11.1% in experiment [7], 4.52% in [8], 5.56% in [9] and 4.84% in [10].
With `COc1ccc(-c2ccc3c(NC(=O)C4CC4)n[nH]c3n2)cc1`, the inhibition in experiment [1] turned out to be 3.83%; in experiment [2], 3.05%; in experiment [3], 12.2%; in experiment [4], 1.56%; in experiment [5], 5.35%; in experiment [6], 3.4%. The inhibition was 7.13% in [7], 4.3% in experiment [8], 9.71% in experiment [9] and 1.45% in [10].
Regarding `NS(=O)(=O)c1ccc(N/N=C2\C(=O)Nc3ccc(C(=O)NCCCn4ccnc4)cc32)cc1`, the inhibition in experiment [1] amounted to 21.6%; in experiment [2], 10.6%; in [3], 54.2%; in experiment [4], 13%; in experiment [5], 57.8%; in experiment [6], 5.56%. Also, the inhibition in [7] was 12.4%; in [8], 11.6%; in experiment [9], 47%; in experiment [10], 23.1%.
As for `Fc1ccc(-c2ncn(CCCN3CCOCC3)c2-c2ccncc2)cc1`, the inhibition in [1] stood at 1.32%; in experiment [2] it was 6.11%; in experiment [3], 7.26%; in experiment [4], 2.37%; in [5], 1.54%; in experiment [6], 1.55%. The inhibition in experiment [7] was -0.15%; in [8], -0.24%; in [9], 3.42%; in experiment [10], -0.37%.
`COc1ccc2ncn(-c3cc(O[C@H](C)c4ccccc4Cl)c(C(N)=O)s3)c2c1`: the inhibition in experiment [1] was determined as 15%; in [2], 10.4%; in experiment [3], 23.1%; in experiment [4], 2.8%; in experiment [5], 11.8%; in experiment [6], 0.85%. Moreover, the inhibition in experiment [7] was found to be 9.98%; in experiment [8] it was 4.37%; in experiment [9] it was 16.6%; in [10] it was 5.46%.
Take `CN1CCN(CCCNc2nc3ccc(Oc4ccc(NC(=O)Nc5cc(C(F)(F)F)ccc5F)cc4)cc3[nH]2)CC1`: the inhibition in [1] worked out at 59.2%; in experiment [2] it was 32.6%; in experiment [3], 76.4%; in experiment [4], 2.11%; in experiment [5], 4.41%; in [6], 29.5%. The inhibition was found to be 90.7% in experiment [7], 36% in experiment [8], 80.7% in experiment [9] and 14.1% in experiment [10].
For the molecule `FC(F)(F)c1cccc(Nc2nccc(-c3cnn4nc(-c5ccccc5)ccc34)n2)c1`, the inhibition in experiment [1] is 0.42%; in [2] it was 7.91%; in experiment [3] it was 42.6%; in experiment [4], 4.44%; in experiment [5], 33.6%; in experiment [6] it was 3.36%. Besides, the inhibition in [7] came to 9.98%; in experiment [8] it was 6.8%; in experiment [9] it was 39.2%; in [10], 7.48%.
`O=C(Nc1n[nH]c2cc(-c3ccccc3)ccc12)C1CC1`: the inhibition is 4.91% in [1]; 8.78% in [2]; 20.4% in experiment [3]; 2.33% in [4]; 8.97% in [5]; 4.04% in experiment [6]. For the same molecule, the inhibition came to 9.67% in experiment [7], 4.85% in experiment [8], 19.4% in [9] and 6.45% in experiment [10].
Regarding `CN(C)CCCNc1nccc(-c2c(-c3ccc(F)cc3)nn3cc(C(F)(F)F)ccc23)n1`, the inhibition came to 12.5% in experiment [1]; 12.9% in experiment [2]; 18.6% in [3]; 3.3% in [4]; 4.77% in experiment [5]; 9.27% in experiment [6]. In addition, the inhibition in experiment [7] turned out to be 4.87%; in [8], 0.27%; in [9] it was 5.89%; in experiment [10] it was 6.34%.
On to `Fc1ccc(-c2c(-c3ccncc3)nc3n2CCS3)cc1`, for which the inhibition amounted to 1.19% in [1]; 4.27% in experiment [2]; 11.9% in [3]; 1.59% in experiment [4]; 3.82% in experiment [5]; 3.55% in [6]. Moreover, the inhibition was found to be 3.84% in experiment [7], 2.1% in experiment [8], 2.96% in experiment [9] and 1.36% in experiment [10].
As to `NCc1ccc(-n2c(-c3nonc3N)nc3cnccc32)cc1`, the inhibition came out at 8.78% in experiment [1]; 10.2% in experiment [2]; 18% in experiment [3]; 9% in experiment [4]; 16.1% in [5]; 8.3% in experiment [6]. The inhibition in experiment [7] was found to be 17.7%; in experiment [8], 2.5%; in experiment [9] it was 8.66%; in experiment [10], 9.08%.
With `NC(=O)c1cc(-c2ccncc2)cc(-c2ccccc2)c1N`, the inhibition amounted to 3.55% in [1]; 9.17% in [2]; 36.2% in experiment [3]; 3.01% in [4]; 11.3% in experiment [5]; 5.87% in experiment [6]. The inhibition is 11.6% in experiment [7], 5.79% in experiment [8], 37.8% in experiment [9] and 9.7% in experiment [10].
With `Fc1ccc(-c2ncn(C3CCNCC3)c2-c2ccnc(Oc3ccc(F)c(F)c3)n2)cc1`, the inhibition stood at 4.68% in experiment [1]; 11% in experiment [2]; 14.7% in [3]; 2.91% in [4]; 3.42% in experiment [5]; 1.08% in experiment [6]. Besides, the inhibition in experiment [7] stood at 7.95%; in experiment [8], 2.26%; in [9] it was 5.74%; in experiment [10] it was 5.46%.
